A selection: hits, their analogues and other compounds. The true share with any hit is near 1.6%.
KCNQ2 pot: enhances the rat KCNQ2 potassium channel; O88943; B-score at 10 µM; CHO-K1 KCNQ2, FluxOR thallium flux fluorescence; hits give high values; actives 0.54% (n = 310,000);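 active means fluorescence ratio B-score at least 3 SD of library B-scores, with initial fluorescence B-score within 3 of them, cut at about 5.3 in these data; same plate scores as AID 2156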;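 further: B-score of peak minus minimum over baseline fluorescence ratio after K+ and Tl+ stimulus; positive B-score means potentiation of KCNQ2 with more thallium influx and brighter signal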
KCNQ2 block: KCNQ2 (rat) channel inhibition; actives 1.1% (n = 310,000); B-score at 10 µM; O88943; CHO-K1 KCNQ2, FluxOR thallium flux, 20 min; hits give low values;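 active means fluorescence ratio B-score at most minus 3 library SDs, with starting brightness B-score within 2 library SDs, cut at about -5.5 in these data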
Kir21 conf inh: confirmation of mouse Kir2.1 potassium channel inhibitors; shares compounds with KCNQ2 pot; Kir2.1-expressing cells, FluxOR thallium flux fluorescence; hits give low values; Tl flux remaining, % of negative control (hits give low values), % at 10 µM; actives 41% (n = 2,300);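 active means Primary-screen hit whose thallium flux fell at least 3 control SD below untreated wells in both duplicates, with normal baseline fluorescence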;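 further: 0% = blank wells without stimulus and 100% = stimulated no-compound controls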
Target sequence (P35561 whole entry, looked up): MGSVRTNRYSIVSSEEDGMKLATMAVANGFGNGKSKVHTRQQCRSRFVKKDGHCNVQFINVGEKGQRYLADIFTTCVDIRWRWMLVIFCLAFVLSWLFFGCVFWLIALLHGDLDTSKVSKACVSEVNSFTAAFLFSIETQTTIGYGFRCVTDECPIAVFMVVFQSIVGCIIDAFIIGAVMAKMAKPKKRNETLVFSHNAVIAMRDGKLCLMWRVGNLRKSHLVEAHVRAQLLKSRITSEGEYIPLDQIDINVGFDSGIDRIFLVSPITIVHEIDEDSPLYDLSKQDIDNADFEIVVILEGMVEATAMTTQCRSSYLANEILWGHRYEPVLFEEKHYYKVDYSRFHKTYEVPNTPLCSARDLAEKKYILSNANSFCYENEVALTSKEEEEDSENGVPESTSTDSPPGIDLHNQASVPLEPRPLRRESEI
HEK293 ctr: counter-screen for Kir2.1 inhibitors: effect in parental HEK293 cells. FluxOR thallium flux fluorescence; 0% = unstimulated blank wells. shares compounds with KCNQ2 pot. FluxOR signal as % of negative control (100 = no effect), % at 10 µM. actives 19% (n = 2,300);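 active means dye signal at least 3 control SD above or below untreated wells in both duplicates, raw fluorescence within 3, either direction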;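 further: percent is based on the flux ratio of peak minus minimum fluorescence over baseline F0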
CHO-K1 Tl ctr: alters thallium flux in parental CHO-K1 cells, KCNQ2 counter-screen. shares compounds with KCNQ2 pot. FluxOR thallium flux fluorescence; zero = vehicle mean+3SD, 100% = vehicle-minus-blank window. activity increase over 3SD of controls, % at 10 µM. actives 43% (n = 1,200). AID 2282;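 active means signal rise of at least 3 SD above the untreated control mean, in both duplicate wells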;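 further: counter screen of KCNQ2 potentiator hits so any rise reflects channel-independent effects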
KCNQ1 sel pot: human KCNQ1 counter-target activity of KCNQ2 potentiators | activation over 3SD threshold, % at 10 µM | AID 2283 | actives 28% (n = 1,200) | shares compounds with KCNQ2 pot | CHO KCNQ1 stable, FluxOR thallium flux fluorescence; beyond 3SD, as % of vehicle-control signal;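 active means fluorescence ratio rise of at least 3 SD of vehicle wells above their mean, in both replicate wells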;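 further: 0% = vehicle mean plus 3 SD and 100% = vehicle minus unstimulated blank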
KCNQ2 pot conf: rat KCNQ2 channel potentiator confirmation | CHO-KCNQ2 cells, FluxOR thallium flux fluorescence | shares compounds with KCNQ2 pot | actives 68% (n = 1,200) | potentiation, less the hit threshold, % at 10 µM;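 active means fluorescence ratio rising 3 SD or more over the vehicle control mean in both replicates, plus primary screen hit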;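 further: peak minus minimum thallium fluorescence divided by baseline after K/Tl stimulus; 0% = vehicle mean plus 3 SD and 100% = vehicle minus unstimulated blank difference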
Kir21 spec: selectivity of KCNQ2 potentiators: effect on mouse Kir2.1; shares compounds with KCNQ2 pot; HEK293 Kir2.1, FluxOR thallium flux fluorescence; activity over 3SD threshold, % at 10 µM; actives 2% (n = 1,200);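 active means fluorescence ratio rise of at least 3 SD above the vehicle-control mean, seen in both replicates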;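 further: 0% = vehicle mean plus 3 SD and 100% = vehicle minus no-stimulus blank window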
KCNQ2 W236L MoA: rat KCNQ2 W236L mutant potentiation by KCNQ2 potentiators; shares compounds with KCNQ2 pot; CHO KCNQ2-W236L, automated patch clamp current; current increase over 3SD of negative controls (%), hits give high values, % at 25 µM; actives 10% (n = 940); AID 2558;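 active means current increase at least 3 SD of the untreated controls above them in both duplicate recordings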
Starred values were filed as active, the others as inactive; i = inactive; x = not tested or not shown.

SMILES	KCNQ2 pot	KCNQ2 block	Kir21 conf inh	HEK293 ctr	others
Cc1ccc(C(=O)CC(=O)c2cc(Cl)ccc2O)cc1	6*	i	i	i	CHO-K1 Tl ctr=-18;KCNQ1 sel pot=-30;KCNQ2 pot conf=27*;Kir21 spec=-39;KCNQ2 W236L MoA=i
Cc1ccc(N(CCC(=O)O)S(=O)(=O)c2ccccc2)cc1	0.81	i	x	x
Cc1cc(C)n(-c2ccc(NC(=O)C3CCN(Cc4ccc(C)o4)CC3)cc2)n1	0.87	i	x	x
CCOc1cc(CNCc2ccccc2)ccc1OCc1ccc(Cl)cc1	x	i	x	x
O=C(NCc1ccc(F)cc1)C1CCN(S(=O)(=O)c2cccc3nonc23)CC1	x	i	x	x
Cc1nc2scc(-c3ccccc3)c2c(=O)n1N=C1C=CC(=O)C=C1	x	i	62%*	51%*
CCCSc1nc(C)c(CC(=O)O)c(=O)[nH]1	1.6	i	x	x
O=C(NCCc1ccc(F)cc1)c1cc(=O)c2ccccc2o1	x	i	x	x
Cc1ccc(C(=O)N/C(=C\c2cccs2)c2nc3ccccc3[nH]2)cc1	x	i	x	x
CCCCc1nc(SCC(=O)N2CCCC2)c2c(=O)n(C)c(=O)n(C)c2n1	8.2*	i	i	i	CHO-K1 Tl ctr=-22;KCNQ1 sel pot=-11;KCNQ2 pot conf=38*;Kir21 spec=-34;KCNQ2 W236L MoA=i
CCCCCCCn1c(NC(=O)CC)nc2ccccc21	10*	i	i	i	CHO-K1 Tl ctr=-21;KCNQ1 sel pot=-5;KCNQ2 pot conf=61*;Kir21 spec=-45;KCNQ2 W236L MoA=i
C=C1CCN([C@@H](Cc2ccccc2)C(=O)NCc2ccccc2)S(=O)(=O)c2ccccc21	x	i	x	x
CC1(C)Oc2ccc(C(=O)NNC(=O)Nc3ccccc3)cc2NC1=O	x	i	x	x
C=C(C)C(=O)Nc1ccc2c(c1)OCCOCCOCCO2	x	i	x	x
c1ccc(-c2ccccc2OCCOCCN2CCc3ccccc3C2)cc1	x	i	50%*	i
O=C(NCc1ccccc1)C(c1ccccc1)N(Cc1cccs1)C(=O)c1cnccn1 (stereo unspecified)	x	i	x	x
C=CCC1(CC=C)CCCN1Cc1nc(COc2ccccc2)no1	x	i	x	x
CC1=NN(C(N)=S)C(=O)C1N=Nc1ccc(Cl)cc1Cl (stereo unspecified)	13*	i	i	i	CHO-K1 Tl ctr=-8;KCNQ1 sel pot=-16;KCNQ2 pot conf=-4;Kir21 spec=-30;KCNQ2 W236L MoA=i
CN(C(=O)CCNC(=O)Cn1cnc2ccccc2c1=O)c1ccccc1F	x	i	x	x
OCCCn1c(C2CCCN2c2nc(-c3ccc(Cl)cc3)cs2)nc2cc(Cl)c(N3CCCCC3)cc21 (stereo unspecified)	8.1*	i	i	i	CHO-K1 Tl ctr=13*;KCNQ1 sel pot=-21;KCNQ2 pot conf=8.9*;Kir21 spec=-26;KCNQ2 W236L MoA=i
O=C(NCCN1CCOCC1)c1ccccc1N1C(=O)[C@@H]2Cc3c([nH]c4ccccc34)C(c3ccccc3)N2C1=O (stereo partly specified)	x	i	x	x
CCOC(=O)N1CCC(n2c(SCC(=O)NCCc3ccc(S(N)(=O)=O)cc3)nc3ccccc3c2=O)CC1	2	i	x	x
CSc1nnc(NC(=O)c2nc(S(=O)(=O)Cc3cccc(C)c3)ncc2Cl)s1	13*	i	x	x	CHO-K1 Tl ctr=-9;KCNQ1 sel pot=4.6*;KCNQ2 pot conf=84*;Kir21 spec=-62;KCNQ2 W236L MoA=35%*
COC(=O)C1CCN(C(=O)/C(C)=C\c2ccccc2)CC1	x	i	x	x
CCCCn1nnnc1NCc1ccc(C)s1	x	i	x	x
SMILES	KCNQ2 pot	KCNQ2 block	Kir21 conf inh	HEK293 ctr	others
CCOC(=O)C(=O)Nc1nc(-c2ccccc2)c(-c2ccccc2)o1	x	i	x	x
CC(OC(=O)CC1CCCCC1)C(=O)Nc1ccc(F)cc1 (stereo unspecified)	0.34	i	x	x
O=C(COC(=O)CCCSc1nc2ccccc2[nH]1)Nc1ccc(Cl)cc1	x	i	x	x
Cc1nc(N)nc(N)c1CCCc1ccc(Cl)c(Cl)c1	x	i	37%*	68%*
CCOc1c(C)cnc2c1c(=O)n(Cc1cccc(Cl)c1)c(=O)n2C	x	i	x	x
CC1CCCCC1NC(=S)NC(=O)c1cccs1 (stereo unspecified)	8.4*	i	i	188%*	CHO-K1 Tl ctr=44*;KCNQ1 sel pot=23*;KCNQ2 pot conf=15*;Kir21 spec=-24;KCNQ2 W236L MoA=i
COC(=O)CCCC1=CC2=C(c3ccccc3)C(=O)C(C)(OC(=O)C3CCCC3)C(=O)C2=CN1CCc1c[nH]c2ccccc12 (stereo unspecified)	0.34	i	x	x
